From PubChem BioAssay (EPA / NIEHS)
Results filed as inconclusive are left out. Activity calls are given as the source filed them. The calls were made as follows: active = hit-call score of the fitted dose curve at least 0.9, where 1 is the maximum; inconclusive = response in the unintended direction; inactive = score below 0.9.

assay: IUF_NPC2-5_cytotoxicity_72hr: Cytotoxicity Assessment at 72 hours in the Leibniz Research Institute for Environmental Medicine (IUF) Neural Progenitor Cell Migration and Differentiation Assay for Cytotoxicity (NPC2-5) (AID 2284306);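 also: LDH release into supernatant measured by resorufin fluorescence marking membrane damage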
Protocol: IUF_NPC2-5 is a cell-based, multiplexed assay that uses hNPC, a human primary neural progenitor cells, with measurements taken at 72 or 120 hours after chemical dosing in a 96-well plate. Human neural progenitor cells (hNPC) are generated from human fetal brain cortex at gestational week (GW) 16-19. In the neural progenitor cell migration and differentiation assay (NPC2-5), hNPCs grown as spheres are plated on an extracellular matrix and migrate and differentiate out of the sphere core. The processes radial glia migration, neuronal and oligodendrocyte migration as well as neuronal differentiation, neuronal morphology and oligodendrocyte differentiation are studied using automated phase contrast imaging and automated fluorescence imaging in combination with high content image analysis. In parallel, the cell viability is assessed using an alamar blue viability assay and the cytotoxicity using a lactate dehydrogenase dependent membrane integrity assay.IUF_NPC2-5_cytotoxicity_72hr is one of 12 assay components measured from the IUF_NPC2-5 assay. It is designed to measure the cytotoxicity at 72 hr as assessed by membrane integrity related to the LDH dependent reduction of resazurin to resorufin in the supernatant of each well. The cytotoxicity is measured as fluorescence signal (relative fluorescence unit) in a multiplate reader. Data from the IUF_NPC2-5_cytotoxicity_72hr component was analyzed at the endpoint IUF_NPC2-5_cytotoxicity_72hr in the positive analysis fitting direction relative to the dynamic range and baseline of activity. Using a type of viability reporter, gain-of-signal activity can be used to understand cytotoxicity effects.
Culture protocol: After the cell expansion period the cells are cultured for up to four weeks in which they are passaged every week as described in 3.6. Between one to three days after passaging spheres at a size of 0.3 mm are picked for the test method. For the assessment of neural progenitor cell migration and differentiation, the spheres are plated on poly-D-lysine/laminin coated 96-well flat bottom plates in differentiation medium (N2) to initiate migration and differentiation. Thereby one 0.3 mm big sphere is plated in the middle of a well. The differentiation medium consists of DMEM and Ham's F12 at a ratio of 3 to 1 supplemented with 1% N2 and 1% penicillin and streptomycin. Within 5 days NPCs radially migrate out of the sphere core and differentiate into radial glia cells (nestin positive), neurons (TUBB3 positive), oligodendrocytes (O4 positive) and astrocytes (GFAP positive). Cultivation during the test method is performed at 37C and 5% CO2 at a ph of 7.2-7.6.Exposure: 0.3 mm big hNPC are plated in the already prepared test conditions. Exposure starts at day 0 of differentiation and is continued over five days of differentiation until the experiment is terminated. Cells are fed with fresh medium at day 3 of differentiation. Therefore, half of the test condition solution (e.g. solvent control or compound dilution) is replaced by freshly prepared test condition solution.Test Method: Migration distance and cytotoxicity is determined after 72 hours based on brightfield images of each well. The assay is terminated by the assessment of cell viability and cytotoxicity as well as cell fixation after 120 h. Immunocytochemistry is performed for Hoechst positive nuclei, TUBB3 positive neurons and O4 positive oligodendrocytes. On the ICC images, migration after 120 hours, neuronal and oligodendrocyte number, neuronal morphology and neuron/oligodendrocyte specific migration is assessed. immunocytochemical staining (ICC) generates an image for each sphere. The plates are scanned using an automated high content imaging device and all nuclei and their positions are determined automatically based on their intensity and size. Images are imported to the Omnisphero software to run the image analysis that measures the following endpoints. […]

SMILES | outcome | AC50
O=[As]O | inactive | –
CNC1(c2ccccc2Cl)CCCCC1=O (stereo unspecified) | inactive | –
CC(=O)[O-].[Tl+] | inactive | –
CC1(C)[C@H](C=C(Cl)Cl)[C@H]1C(=O)OCc1c(F)c(F)cc(F)c1F | inactive | –
CC1(C)C(C=C(Cl)Cl)C1C(=O)O[C@H](C#N)c1cccc(Oc2ccccc2)c1 (stereo partly specified) | inactive | –
O=C1N[C@@H]2C(=C[C@H](O)[C@@H](O)[C@H]2O)c2cc3c(c(O)c21)OCO3 | inactive | –
COP(=O)(OC)SCN1C(=O)c2ccccc2C1=O | inactive | –
Cn1nc(C(F)(F)F)c(CS(=O)(=O)C2=NOC(C)(C)C2)c1OC(F)F | inactive | –
CCOP(=S)(OCC)SCS(=O)C(C)(C)C (stereo unspecified) | inactive | –
CCOP(=O)(OCC)SCSC(C)(C)C | inactive | –
Brc1ccc(Oc2ccc(Br)cc2Br)c(Br)c1 | inactive | –
Brc1ccc(Oc2cc(Br)c(Br)cc2Br)c(Br)c1 | inactive | –
CC(C)CC(C)c1sccc1NC(=O)c1cn(C)nc1C(F)(F)F (stereo unspecified) | inactive | –
CC1(C)C(C=C(Cl)c2ccc(Cl)cc2)C1C(=O)OC(C#N)c1ccc(F)c(Oc2ccccc2)c1 (stereo unspecified) | inactive | –
C[n+]1ccc(-c2cc[n+](C)cc2)cc1 | inactive | –
C/C(=C/C=C/[C@@H](C)C(=O)O)[C@H]1CN[C@H](C(=O)O)[C@H]1CC(=O)O | inactive | –

SMILES | outcome | AC50
[CH3][Hg][Cl] | inactive | –
CCOP(=O)(OCC)SCSCC | inactive | –
CC1(C)[C@@H](C=C(Cl)Cl)[C@@H]1C(=O)O[C@@H](C#N)c1ccc(F)c(Oc2ccccc2)c1 | inactive | –
CC1(C)[C@H](C(=O)O[C@H](C#N)c2cccc(Oc3ccccc3)c2)[C@@H]1C=C(Br)Br | – | 3.53 µM (active)
CCOP(=O)(OCC)OC(Cl)C(Cl)(Cl)Cl (stereo unspecified) | inactive | –
[Cd+2].[Cl-].[Cl-] | – | 13.5 µM (active)
C[n+]1ccc(-c2ccccc2)cc1 | inactive | –
CC(=O)[O-].CC(=O)[O-].O.O.O.[Pb+2] | inactive | –
CC1(C)C(C=C(Cl)Cl)[C@H]1C(=O)O[C@H](C#N)c1cccc(Oc2ccccc2)c1 (stereo partly specified) | inactive | –
CCOP(=O)(Oc1cnc(C(C)(C)C)nc1)OC(C)C (stereo unspecified) | inactive | –
CNC(=N[N+](=O)[O-])NCC1CCOC1 (stereo unspecified) | inactive | –
[O-][Cl+3]([O-])([O-])O | inactive | –
CP(=O)(O)CCC(N)C(=O)O (stereo unspecified) | inactive | –
Cc1ccc(OP(=O)(Oc2ccc(C)cc2)Oc2ccc(C)cc2)cc1 (tested in a mixture with another compound) | inactive | –
CC(C)CCCCCCCOP(=O)(Oc1ccccc1)Oc1ccccc1 | inactive | –
